According to PubChem BioAssay AID1159580 (chemical genetic matrix, 2015):
The campaign covered roughly 5,500 compounds. About 2,000 (36%) were called active. About 18% were inconclusive and are not listed. Rule as the data show it: active = normalized growth mostly below about 0.91 (no sharp cut-off); inconclusive = no clear call, values can overlap the other calls; inactive = mostly above about 0.92. The list shows a part of the results.

Experiment: chemical genetic growth profiling, strain panel (AID 1159580);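 also: tested at 20 µM; growth read once vehicle control cultures reached saturation at 30 °C; 1 = growth at the plate median or of vehicle wells; lower values mean less growth of the strain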
Details: growth OD
[1] = S. cerevisiae deletion strains, locus YAL013W, strain DEP1, stronger effect = lower value
[2] = S. cerevisiae deletion strains, locus YDR150W, strain NUM1, stronger effect = lower value
[3] = S. cerevisiae deletion strains, locus YMR263W, strain SAP30, stronger effect = lower value
[4] = S. cerevisiae deletion strains, locus YMR307W, strain GAS1, stronger effect = lower value
[5] = S. cerevisiae deletion strains, locus YNL153C, strain GIM3, stronger effect = lower value

Measured: normalized growth

S=c1[nH]nc(-c2ccco2)n1-c1ccc2c(c1)OCCO2
inactive: [1] 0.998 | S. cerevisiae deletion strains, locus YBR229C, strain ROT2, stronger effect = lower value 0.985 | S. cerevisiae deletion strains, locus YCL061C, strain MRC1, stronger effect = lower value 0.994 | S. cerevisiae deletion strains, locus YDL101C, strain DUN1, stronger effect = lower value 0.989 | S. cerevisiae deletion strains, locus YDL134C, strain PPH21, stronger effect = lower value 0.991 | [2] 1.02 | S. cerevisiae deletion strains, locus YEL061C, strain CIN8, stronger effect = lower value 1.02 | S. cerevisiae deletion strains, locus YGR078C, strain PAC10, stronger effect = lower value 0.979 | S. cerevisiae deletion strains, locus YHR030C, strain SLT2, stronger effect = lower value 1.05 | S. cerevisiae deletion strains, locus YHR087W, strain rtc3, stronger effect = lower value 0.983 | S. cerevisiae deletion strains, locus YJR043C, strain POL32, stronger effect = lower value 0.987 | S. cerevisiae deletion strains, locus YJR075W, strain HOC1, stronger effect = lower value 0.985 | S. cerevisiae deletion strains, locus YKL190W, strain CNB1, stronger effect = lower value 0.989 | S. cerevisiae deletion strains, locus YLR039C, strain RIC1, stronger effect = lower value 0.972 | S. cerevisiae deletion strains, locus YLR058C, strain SHM2 (second series), stronger effect = lower value 0.98 | S. cerevisiae deletion strains, locus YLR085C, strain ARP6, stronger effect = lower value 0.994 | S. cerevisiae deletion strains, locus YLR262C, strain YPT6, stronger effect = lower value 0.991 | S. cerevisiae deletion strains, locus YML094W, strain GIM5, stronger effect = lower value 1 | S. cerevisiae deletion strains, locus YMR219W, strain ESC1, stronger effect = lower value 0.991 | [3] 1.02 | [4] 1.05 | [5] 0.993 | S. cerevisiae deletion strains, locus YNL298W, strain CLA4 (second series), stronger effect = lower value 1.01 | S. cerevisiae deletion strains, locus YNL322C, strain KRE1, stronger effect = lower value 0.988 | S. cerevisiae deletion strains, locus YNR030W, strain Alg12, stronger effect = lower value 1.01 | S. cerevisiae deletion strains, locus YOL006C, strain TOP1, stronger effect = lower value 0.978 | S. cerevisiae deletion strains, locus YPL055C, strain LGE1, stronger effect = lower value 0.971 | S. cerevisiae deletion strains, locus YPL241C, strain CIN2, stronger effect = lower value 1 | S. cerevisiae deletion strains, locus YPR135W, strain CTF4, stronger effect = lower value 1.06 | S. cerevisiae strains, strain wild type, stronger effect = lower value 0.979

Cn1cnc2c(NC3CCCC3)ncnc21
inactive: [1] 0.992 | S. cerevisiae deletion strains, locus YAL040C, strain CLN3, stronger effect = lower value 0.993 | S. cerevisiae deletion strains, locus YCL061C, strain MRC1 (second series), stronger effect = lower value 1 | [2] 0.999 | S. cerevisiae deletion strains, locus YDR363W, strain ESC2, stronger effect = lower value 1 | S. cerevisiae deletion strains, locus YER002W, strain NOP16, stronger effect = lower value 1.01 | [3] 1 | [4] 0.989 | S. cerevisiae deletion strains, locus YNL128W, strain TEP1, stronger effect = lower value 1 | [5] 1.02 | S. cerevisiae deletion strains, locus YNL175C, strain NOP13, stronger effect = lower value 1.04 | S. cerevisiae deletion strains, locus YNL197C, strain WHI3, stronger effect = lower value 1 | S. cerevisiae deletion strains, locus YNL224C, strain SQS1, stronger effect = lower value 0.997 | S. cerevisiae deletion strains, locus YOR083W, strain WHI5 (second series), stronger effect = lower value 0.984
